Assay results published in paper PMC10726135, “HNF4α isoforms regulate the circadian balance between carbohydrate and lipid metabolism in the liver”.
Over roughly 18,000 sequences, “log2 normalized intensity” has its median near 0.36; the highest 2% begin near 7.3. The list comes from a sample in which the highest values are over-represented; it also holds similar and randomly drawn sequences.

The sequences below were run against T1, HNF4alpha8 (COS-7 nuclear extract) (Homo sapiens, UniProt P41235-5 1-452) (assay: protein-binding microarray; COS-7 nuclear extract on double-stranded Agilent 4x180k PBM; binding buffer, salt, pH and temperature not given in the material; high values mean tight binding). Details: chain copies: 2; label: 3' end of strand 1 on the slide; dsDNA, one strand shown.
T1 sequence: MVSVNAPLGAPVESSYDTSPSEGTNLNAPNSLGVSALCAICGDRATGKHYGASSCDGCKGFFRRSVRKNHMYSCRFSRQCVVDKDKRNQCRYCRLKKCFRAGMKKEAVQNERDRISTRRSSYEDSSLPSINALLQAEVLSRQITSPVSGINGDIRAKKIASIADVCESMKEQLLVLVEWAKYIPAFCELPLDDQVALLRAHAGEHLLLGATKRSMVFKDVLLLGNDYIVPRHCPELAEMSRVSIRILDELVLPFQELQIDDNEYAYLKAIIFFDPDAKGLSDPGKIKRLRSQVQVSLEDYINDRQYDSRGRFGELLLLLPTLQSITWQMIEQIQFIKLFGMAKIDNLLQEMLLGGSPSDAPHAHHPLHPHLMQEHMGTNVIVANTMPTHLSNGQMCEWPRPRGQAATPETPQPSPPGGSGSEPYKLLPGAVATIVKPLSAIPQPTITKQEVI
How it was run: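 The binding signal is Agilent software's gProcessedSignal after background correction and normalization. Arrays were a custom Agilent SurePrint G3 4x180k design of double-stranded ~60-nt oligonucleotides with ~44,000 test sequences in quadruplicate, probed with nuclear extracts of COS-7 cells transiently expressing a human HNF4α isoform. Scans were made at 2-µm resolution on an Agilent G2565CA scanner.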

Sequence | binding signal [log2 normalized intensity]
AGACTGGTTTGCACAGGTTACACAGTATGTGCCTAGGGAGATTAGAGTATCGGTCGA | -0.754
TGTTTGTTTTGAGATAGGGTCTTGCTTTGTGCCTAGGGAGATTAGAGTATCGGTCGA | 1.3
GGACTTTGAACCTTGGGTCTGTAATCTCACGCCTAGGGAGATTAGAGTATCGGTCGA | 7.84
TCTTTAGGCCAAACAAAAATATGGACTTTGGCCTAGGGAGATTAGAGTATCGGTCGA | 6.57
AGTCAATCCCGTGGACTTTGCCTGCCCATCGCCTAGGGAGATTAGAGTATCGGTCGA | 5.08
AAAAGGATGCTAGGTTTGTGAGTCCAAAGGGCCTAGGGAGATTAGAGTATCGGTCGA | 5.08
CCATGACCTTTGTACTAATGATTTGTAAATGCCTAGGGAGATTAGAGTATCGGTCGA | 6.03
TTGGAGAATGCCTTTTGTGTAGGAGTACACGCCTAGGGAGATTAGAGTATCGGTCGA | 1.46
ACCCAGGTGTGTTGCAACTTTGACTATAGCGCCTAGGGAGATTAGAGTATCGGTCGA | 0.342
GGCATTCTGACCTTTGTCTCCAGGCAAACTGCCTAGGGAGATTAGAGTATCGGTCGA | 5.6
GCCACCCTCCTCTCTGGGTCAAAGGTCATCGCCTAGGGAGATTAGAGTATCGGTCGA | 10.2
AGCCTCTATGTCAGGCCATTTCACCTTTGCGCCTAGGGAGATTAGAGTATCGGTCGA | 4.57
ACAAGGAGTCTCCACTATGACCTGTGCTTTGCCTAGGGAGATTAGAGTATCGGTCGA | 2.18
ACATCAGAAGTTGGACTTTGTACATTCCAAGCCTAGGGAGATTAGAGTATCGGTCGA | 8.13
GAAGCTGGTAGCATGGCTCAGTCCAAGTCCGCCTAGGGAGATTAGAGTATCGGTCGA | 0.896
AAAGGCCTTTGAAGCTTGAAGGAGTATATGGCCTAGGGAGATTAGAGTATCGGTCGA | 0.256
GGAGGAGACTTTGACCTCTGCTAGGTTTGGGCCTAGGGAGATTAGAGTATCGGTCGA | 5.5
GCCAGCCAGGGCCACCCATCAGTGGACTTTGCCTAGGGAGATTAGAGTATCGGTCGA | 7.34
GCTCCTGTTCCTTTGTTACACTGGCTGCCCGCCTAGGGAGATTAGAGTATCGGTCGA | 2.08
CAAACGAGACTTTGGACTTTGGACTTGGGAGCCTAGGGAGATTAGAGTATCGGTCGA | 10.9
TGACTTTCTTCCTATGGGATCAAAGTGCGAGCCTAGGGAGATTAGAGTATCGGTCGA | 5.69
CTAATGGAGAGGATGGGGACAAAGGTCAAGGCCTAGGGAGATTAGAGTATCGGTCGA | 8.12
GGACTTGATCCATTCTACCCCTGTGGTTGAGCCTAGGGAGATTAGAGTATCGGTCGA | 2.5

Sequence | binding signal [log2 normalized intensity]
CCTCCAGCTCTTTTGAACCCAAGGCCAAACGCCTAGGGAGATTAGAGTATCGGTCGA | 2.07
TCCTGCCTTGGAGAAGTGAACTTTGCCCTCGCCTAGGGAGATTAGAGTATCGGTCGA | 10.7
ACCTTTATCTGATCAGAAATGTTTGGAATTGCCTAGGGAGATTAGAGTATCGGTCGA | 1.84
TGAGTATCCAAAGGTCAGTGACAAATGTCAGCCTAGGGAGATTAGAGTATCGGTCGA | 4.51
GTTATCTATGGAACATGGACTTTGAACCTCGCCTAGGGAGATTAGAGTATCGGTCGA | 10.9
CCTTGACCCTTCCTCCCATTTGCTGCTCTAGCCTAGGGAGATTAGAGTATCGGTCGA | 1.81
TCACAAAGGGCTGAGGTTAAAGTCCACATTGCCTAGGGAGATTAGAGTATCGGTCGA | 8.03
AGAAGTTGGACTTTGTACATTCCAAATACGGCCTAGGGAGATTAGAGTATCGGTCGA | 7.64
ACATCTTGATTTAGCCCAGTGAGACCCATTGCCTAGGGAGATTAGAGTATCGGTCGA | 0.922
CTGTTTCTTTGTGTGTCAACAGAGTGCTTAGCCTAGGGAGATTAGAGTATCGGTCGA | 1.48
AGGTACTAAGAGATTTGAATATGTACATGGGCCTAGGGAGATTAGAGTATCGGTCGA | 0.942
ACAGCGTTTTCCCATTCATGACATTGATTTGCCTAGGGAGATTAGAGTATCGGTCGA | 1.47
TCTTGTCCTTCCCCTTTTGTGTTTGTCCCTGCCTAGGGAGATTAGAGTATCGGTCGA | 3.03
TGTTTGAGTTCCAAAGTCCATGTTCATAACGCCTAGGGAGATTAGAGTATCGGTCGA | 5.66
CCACTAGAGAGACCGTCCCTGGGTACAACTGCCTAGGGAGATTAGAGTATCGGTCGA | 1.33
AGTAGGCACTATTATCCCCCTATCCCAAGAGCCTAGGGAGATTAGAGTATCGGTCGA | 4.72
GTGAACTTTGCCCTCTCTTTCTGGAACCTAGCCTAGGGAGATTAGAGTATCGGTCGA | 5.67
TTTGTCACATTCCAGACTTTGTACAAGGGCGCCTAGGGAGATTAGAGTATCGGTCGA | 3.1
CTTCTTTGCTTAAGCATAGCAAAAGTGACCGCCTAGGGAGATTAGAGTATCGGTCGA | 3.13
CCAAAGTCCAAAGTCCAGTCTTATCTGAGAGCCTAGGGAGATTAGAGTATCGGTCGA | 7.93
AGAATGGAGAAAACAACATTCCTTGTGTTTGCCTAGGGAGATTAGAGTATCGGTCGA | 0.48
CGCCCCCAACGGGCCACGCCCTGCACCCTAGCCTAGGGAGATTAGAGTATCGGTCGA | 4.07
